Laboratory results published in the supplement of paper PMC7530171.
± gives the standard deviation.

Tested on: THP-1
Assay: THP-1 cell loss relative to DMSO control; higher = more host cell loss (toxicity); extreme values may be limits of the assay
Details: 10 µM; 4 days; infection: M. tuberculosis H37Rv
Experimental: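 OICR kinase inhibitor library screened in duplicate at 10 uM against M. tuberculosis-infected THP-1 macrophages, 4 days at 37 C. THP-1 cell loss (cytotoxicity or loss of adherence) was quantified from Hoechst-stained nuclei counts by high-content imaging and normalised to the 1% DMSO control; 100 = complete loss of host cells.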

SMILES	THP-1 cell loss [%]
COc1ccc2c(c[n+](C)c3c4cc5c(cc4ccc23)OCO5)c1OC [Chelerythrine chloride]	100
O=C1NC(=O)c2c1c1c3ccccc3[nH]c1c1[nH]c3ccccc3c21 [Arcyriaflavin A]	75.7 ± 34
CN[C@@H]1C[C@H]2O[C@@](C)([C@@H]1OC)n1c3ccccc3c3c4c(c5c6ccccc6n2c5c31)C(=O)NC4 [Staurosporine]	100
C[C@]12O[C@H](C[C@]1(O)CO)n1c3ccccc3c3c4c(c5c6ccccc6n2c5c31)CNC4=O [Lestaurtinib]	100
COC[C@H]1OC(=O)c2coc3c2[C@@]1(C)C1=C(C3=O)[C@@H]2CCC(=O)[C@@]2(C)C[C@H]1OC(C)=O [Wortmannin]	45.8 ± 7.5
CCn1cnc2c(Nc3cccc(Cl)c3)nc(N[C@@H]3CCCC[C@@H]3N)nc21	100
NC(=S)N/N=C/c1coc2ccccc2c1=O.[Cl][Cu][Cl]	16.3 ± 5.1
COC(=O)[C@@]1(O)C[C@H]2O[C@]1(C)n1c3ccccc3c3c4c(c5c6ccccc6n2c5c31)C(=O)NC4	100
COc1ccc2c(c1)/C(=C/c1cnc[nH]1)C(=O)N2	53.2 ± 9.3
Cc1n[nH]c2ccc(-c3cncc(OC[C@@H](N)Cc4c[nH]c5ccccc45)c3)cc12	100
O=c1[nH]c2ccc(Cl)cc2c(N[C@@H]2CN3CCC2CC3)c1-c1nc2ccccc2[nH]1	100
O=C1NC(=O)c2c1c1c3ccccc3n3c1c1c2c2ccccc2n1[C@H]1CC[C@@H]3O1	100
CC(=O)c1c(O)c(C)c(O)c(Cc2c(O)c3c(c(C(=O)/C=C/c4ccccc4)c2O)OC(C)(C)C=C3)c1O [Rottlerin]	71.2 ± 41
C/C(O)=C(\C#N)C(=O)Nc1cc(Br)ccc1Br	4 ± 5.7
Cn1cc(C2=C(c3cn(C4CCN(Cc5ccccn5)CC4)c4ccccc34)C(=O)NC2=O)c2ccccc21 [Enzastaurin]	52.5 ± 67
O=C1Nc2ccc3ncsc3c2/C1=C/c1cnc[nH]1 [Imidazolo-oxindole PKR inhibitor C16]	100
N#C/C(=C\c1ccc(O)c(O)c1)C(N)=S	11.5 ± 1.3
Cc1ccccc1-n1c(Cn2cnc3c(N)ncnc32)nc2cccc(C)c2c1=O	5.83 ± 8.2
